Measured values reported in ChEMBL document CHEMBL3988442, “University of Dundee, Small-Polar-MMV Screening Library” (2021).
For some of these results: Results with a measured potency or affinity are listed apart.

Tests used:
Parameters in all cases: scale not given: direction of the effect not stated beside the values
[1] = biological target: Protein translocase subunit SecA (Escherichia coli (strain K12)) (UniProt P10408); assay: Assay to Identify E. coli SecA ATPase Inhibitors; format: functional; conditions: 30 µM
Chain of Protein translocase subunit SecA (Escherichia coli (strain K12)) (P10408 whole entry): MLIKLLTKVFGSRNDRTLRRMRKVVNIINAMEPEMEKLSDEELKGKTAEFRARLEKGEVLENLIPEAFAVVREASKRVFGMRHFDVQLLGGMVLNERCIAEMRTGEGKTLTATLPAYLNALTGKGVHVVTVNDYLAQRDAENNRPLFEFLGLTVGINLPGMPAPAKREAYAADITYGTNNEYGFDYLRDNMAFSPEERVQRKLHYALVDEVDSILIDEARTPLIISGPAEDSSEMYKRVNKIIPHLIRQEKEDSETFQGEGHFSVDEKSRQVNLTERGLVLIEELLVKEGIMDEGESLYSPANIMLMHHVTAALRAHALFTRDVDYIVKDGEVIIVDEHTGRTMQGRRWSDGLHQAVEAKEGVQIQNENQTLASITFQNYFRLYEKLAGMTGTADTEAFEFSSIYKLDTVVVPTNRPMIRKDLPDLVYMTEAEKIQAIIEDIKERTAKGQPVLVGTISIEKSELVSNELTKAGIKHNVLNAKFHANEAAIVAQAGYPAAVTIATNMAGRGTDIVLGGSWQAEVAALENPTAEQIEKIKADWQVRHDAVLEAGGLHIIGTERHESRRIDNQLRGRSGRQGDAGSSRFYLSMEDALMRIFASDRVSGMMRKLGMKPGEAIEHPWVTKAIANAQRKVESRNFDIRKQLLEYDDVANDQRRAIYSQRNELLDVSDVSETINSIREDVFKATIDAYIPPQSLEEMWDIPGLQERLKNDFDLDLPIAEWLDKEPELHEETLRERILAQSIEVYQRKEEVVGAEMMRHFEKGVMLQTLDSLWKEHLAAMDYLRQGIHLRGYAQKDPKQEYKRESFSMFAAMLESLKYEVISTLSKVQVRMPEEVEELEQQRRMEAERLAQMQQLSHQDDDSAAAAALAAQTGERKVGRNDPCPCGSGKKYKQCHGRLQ

[2] = biological target: T1, Ubiquitin-activating enzyme e1, putative (Leishmania donovani (strain BPK282A1)) (UniProt E9BSI1); assay: Leishmania donovani Ubiquitin Activating Enzyme (LdE1); format: functional; conditions: 30 µM
T1 sequence (whole entry): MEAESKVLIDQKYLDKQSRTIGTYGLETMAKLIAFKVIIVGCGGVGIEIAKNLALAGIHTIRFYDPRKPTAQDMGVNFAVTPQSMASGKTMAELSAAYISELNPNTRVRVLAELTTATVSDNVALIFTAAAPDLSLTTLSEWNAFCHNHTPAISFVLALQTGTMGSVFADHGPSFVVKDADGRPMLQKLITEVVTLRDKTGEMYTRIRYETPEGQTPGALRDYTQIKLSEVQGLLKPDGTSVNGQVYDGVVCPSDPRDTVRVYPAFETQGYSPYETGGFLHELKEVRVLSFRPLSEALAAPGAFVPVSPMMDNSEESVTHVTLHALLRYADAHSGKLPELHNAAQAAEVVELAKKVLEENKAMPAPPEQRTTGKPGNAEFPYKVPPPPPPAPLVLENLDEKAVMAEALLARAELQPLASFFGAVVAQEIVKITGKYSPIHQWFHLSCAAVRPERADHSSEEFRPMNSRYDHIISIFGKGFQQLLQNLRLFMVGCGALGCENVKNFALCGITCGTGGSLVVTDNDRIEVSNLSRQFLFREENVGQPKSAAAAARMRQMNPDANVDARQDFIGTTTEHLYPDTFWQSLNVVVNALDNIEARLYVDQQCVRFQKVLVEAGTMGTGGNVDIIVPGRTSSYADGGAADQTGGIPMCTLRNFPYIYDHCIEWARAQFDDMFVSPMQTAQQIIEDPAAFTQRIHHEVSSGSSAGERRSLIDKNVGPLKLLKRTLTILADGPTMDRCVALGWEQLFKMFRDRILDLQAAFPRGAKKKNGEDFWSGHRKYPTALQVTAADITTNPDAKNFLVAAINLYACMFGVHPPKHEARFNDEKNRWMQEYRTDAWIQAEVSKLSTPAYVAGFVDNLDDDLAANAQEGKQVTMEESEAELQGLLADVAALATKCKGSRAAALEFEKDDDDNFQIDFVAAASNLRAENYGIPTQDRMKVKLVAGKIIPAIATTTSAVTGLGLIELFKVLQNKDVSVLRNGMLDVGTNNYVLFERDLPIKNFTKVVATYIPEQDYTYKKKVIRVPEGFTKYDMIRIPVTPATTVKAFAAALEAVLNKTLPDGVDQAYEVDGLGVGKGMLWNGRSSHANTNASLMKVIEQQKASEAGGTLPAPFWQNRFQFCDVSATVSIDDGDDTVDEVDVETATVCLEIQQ

[3] = biological target: Sialic acid-binding Ig-like lectin 9 (Homo sapiens) (UniProt Q9Y336); assay: Hs-Siglec9 ALPHAscreen SOP 20170721; conditions: 10 µM
Chain of Sialic acid-binding Ig-like lectin 9 (Homo sapiens) (Q9Y336 whole entry): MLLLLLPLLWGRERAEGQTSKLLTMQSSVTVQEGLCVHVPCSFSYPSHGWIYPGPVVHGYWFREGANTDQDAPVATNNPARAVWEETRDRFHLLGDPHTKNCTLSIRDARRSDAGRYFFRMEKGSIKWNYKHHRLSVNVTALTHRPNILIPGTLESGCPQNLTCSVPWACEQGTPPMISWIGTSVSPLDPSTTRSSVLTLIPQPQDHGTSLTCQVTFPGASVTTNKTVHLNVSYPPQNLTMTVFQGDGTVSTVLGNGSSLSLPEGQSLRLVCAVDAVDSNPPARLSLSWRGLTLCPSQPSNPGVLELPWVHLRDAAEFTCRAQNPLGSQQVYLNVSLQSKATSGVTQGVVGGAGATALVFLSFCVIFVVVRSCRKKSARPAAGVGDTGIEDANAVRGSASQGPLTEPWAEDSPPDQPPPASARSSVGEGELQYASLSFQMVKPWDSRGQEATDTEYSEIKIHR

[4] = system: Trypanosoma cruzi; assay: Trypanosoma cruzi phosphomannomutase and mannose-1-phosphate guanylyltransferase assay; format: functional; conditions: 10 µM
[5] = biological target: T2, Arginase-2, mitochondrial (Homo sapiens) (UniProt P78540); assay: in vitro enzyme assay to detect the production of urea directly proportional to the activity of Arginase II; format: functional; conditions: 33.3 µM; note: in the data most compounds retested in dose-response had high values
T2 sequence (whole entry): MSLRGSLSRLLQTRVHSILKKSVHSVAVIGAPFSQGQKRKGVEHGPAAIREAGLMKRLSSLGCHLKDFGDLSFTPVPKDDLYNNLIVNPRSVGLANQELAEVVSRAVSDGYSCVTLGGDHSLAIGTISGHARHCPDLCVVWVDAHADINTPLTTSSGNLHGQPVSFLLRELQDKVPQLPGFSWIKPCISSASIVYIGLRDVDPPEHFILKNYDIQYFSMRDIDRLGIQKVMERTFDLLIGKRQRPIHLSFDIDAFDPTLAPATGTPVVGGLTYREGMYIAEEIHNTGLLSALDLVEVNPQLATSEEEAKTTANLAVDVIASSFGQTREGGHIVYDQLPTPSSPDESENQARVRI

[6] = biological target: T3, Proteasome subunit beta (Trypanosoma cruzi) (UniProt O96673); assay: Trypanosoma cruzi proteasome chymotrypsin-like activity (TcProtChymo) assay.; note: in the data most compounds retested in dose-response had high values; format: functional; conditions: 9.37 µM
T3 sequence (whole entry): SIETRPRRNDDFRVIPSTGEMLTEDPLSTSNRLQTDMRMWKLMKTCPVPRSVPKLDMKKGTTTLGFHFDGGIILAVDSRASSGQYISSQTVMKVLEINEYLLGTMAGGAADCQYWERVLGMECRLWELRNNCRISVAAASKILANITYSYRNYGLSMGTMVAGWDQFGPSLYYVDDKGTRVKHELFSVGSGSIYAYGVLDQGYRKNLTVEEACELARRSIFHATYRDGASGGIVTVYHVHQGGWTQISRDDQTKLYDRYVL

[7] = species: Homo sapiens; assay: To identify inhibition of the IFN signalling (Jak-Stat) pathway via expression of an eGFP reporter gene under the control of an IFN-stimulated response element (ISRE) containing MxA promoter.; format: functional; conditions: 30 µM
[8] = biological target: T4, Tyrosyl-tRNA synthetase, putative (Trypanosoma cruzi (strain CL Brener)) (UniProt Q4DSP6); assay: Trypanosoma cruzi tyrosyl tRNA synthetase (TcYRS) _High Tyrosine SOP; format: functional; conditions: 30 µM; note: in the data most compounds retested in dose-response had high values
T4 sequence (whole entry): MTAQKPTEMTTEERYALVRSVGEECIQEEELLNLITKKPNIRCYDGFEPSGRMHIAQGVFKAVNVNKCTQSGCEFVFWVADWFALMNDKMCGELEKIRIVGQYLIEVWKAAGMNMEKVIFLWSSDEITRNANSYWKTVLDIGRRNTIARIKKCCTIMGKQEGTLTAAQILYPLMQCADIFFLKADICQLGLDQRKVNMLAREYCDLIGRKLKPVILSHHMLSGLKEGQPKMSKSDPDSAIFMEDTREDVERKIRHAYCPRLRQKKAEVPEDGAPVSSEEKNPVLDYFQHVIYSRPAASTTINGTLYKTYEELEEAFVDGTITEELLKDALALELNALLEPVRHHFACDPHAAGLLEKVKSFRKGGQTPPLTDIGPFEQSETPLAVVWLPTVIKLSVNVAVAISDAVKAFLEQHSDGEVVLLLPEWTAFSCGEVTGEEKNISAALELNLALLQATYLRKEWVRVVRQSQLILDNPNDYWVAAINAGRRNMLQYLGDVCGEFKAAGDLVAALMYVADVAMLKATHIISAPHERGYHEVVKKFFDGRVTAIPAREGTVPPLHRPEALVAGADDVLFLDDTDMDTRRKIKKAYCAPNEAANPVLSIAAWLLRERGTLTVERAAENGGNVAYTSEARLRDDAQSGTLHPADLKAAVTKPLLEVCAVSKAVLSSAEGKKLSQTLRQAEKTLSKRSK

[9] = biological target: T4, Tyrosyl-tRNA synthetase, putative (Trypanosoma cruzi (strain CL Brener)); assay: Trypanosoma cruzi tyrosyl tRNA synthetase (TcYRS) SOP; format: functional; conditions: 30 µM
[10] = biological target: Chromo domain-containing protein 1 (Saccharomyces cerevisiae (strain ATCC 204508 / S288c) (Baker's yeast)) (UniProt P32657); assay: ScCHD-1 Enzyme Inhibition Assay; format: functional; conditions: 30 µM; note: in the data most compounds retested in dose-response had high values
Chain of Chromo domain-containing protein 1 (Saccharomyces cerevisiae (strain ATCC 204508 / S288c) (Baker's yeast)) (P32657 whole entry, the tested form may be a part): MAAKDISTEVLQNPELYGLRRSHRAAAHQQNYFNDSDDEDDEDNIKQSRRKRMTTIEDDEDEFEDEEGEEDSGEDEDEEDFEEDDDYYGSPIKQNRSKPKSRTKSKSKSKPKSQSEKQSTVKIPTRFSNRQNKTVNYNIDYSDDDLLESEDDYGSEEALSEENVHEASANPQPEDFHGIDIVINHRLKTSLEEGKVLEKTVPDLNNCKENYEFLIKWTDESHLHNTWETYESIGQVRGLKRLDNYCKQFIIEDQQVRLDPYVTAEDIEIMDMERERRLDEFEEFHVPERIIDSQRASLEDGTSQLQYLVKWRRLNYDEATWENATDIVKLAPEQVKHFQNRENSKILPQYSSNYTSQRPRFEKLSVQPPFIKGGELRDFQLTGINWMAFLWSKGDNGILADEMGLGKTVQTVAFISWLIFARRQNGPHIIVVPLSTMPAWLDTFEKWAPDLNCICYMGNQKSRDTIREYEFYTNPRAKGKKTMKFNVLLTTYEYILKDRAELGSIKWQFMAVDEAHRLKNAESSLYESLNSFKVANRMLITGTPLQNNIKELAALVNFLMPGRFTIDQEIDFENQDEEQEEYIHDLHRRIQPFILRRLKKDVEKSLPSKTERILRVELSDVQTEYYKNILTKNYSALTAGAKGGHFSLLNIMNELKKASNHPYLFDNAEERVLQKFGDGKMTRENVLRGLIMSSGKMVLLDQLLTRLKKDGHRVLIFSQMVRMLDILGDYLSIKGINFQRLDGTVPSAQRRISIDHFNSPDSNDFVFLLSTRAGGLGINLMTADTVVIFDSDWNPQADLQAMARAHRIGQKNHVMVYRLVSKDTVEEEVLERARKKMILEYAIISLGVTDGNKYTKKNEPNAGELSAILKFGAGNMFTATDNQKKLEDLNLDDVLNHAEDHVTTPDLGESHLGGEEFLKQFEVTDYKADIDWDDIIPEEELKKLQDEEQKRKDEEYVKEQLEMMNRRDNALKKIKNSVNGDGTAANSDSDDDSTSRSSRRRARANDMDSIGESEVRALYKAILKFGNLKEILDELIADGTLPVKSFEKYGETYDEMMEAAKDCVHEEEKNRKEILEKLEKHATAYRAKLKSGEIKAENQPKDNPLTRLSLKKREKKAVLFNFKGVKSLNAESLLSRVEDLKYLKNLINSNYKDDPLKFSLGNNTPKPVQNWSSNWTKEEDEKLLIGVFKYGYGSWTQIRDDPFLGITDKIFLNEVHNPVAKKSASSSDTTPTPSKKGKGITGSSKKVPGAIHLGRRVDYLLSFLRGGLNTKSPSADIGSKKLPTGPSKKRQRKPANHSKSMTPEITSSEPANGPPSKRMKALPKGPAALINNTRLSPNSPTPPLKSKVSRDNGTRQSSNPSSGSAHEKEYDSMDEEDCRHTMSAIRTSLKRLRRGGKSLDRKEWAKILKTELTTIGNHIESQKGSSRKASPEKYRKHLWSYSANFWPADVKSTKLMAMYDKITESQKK

Row | SMILES | Percent Effect [1] | Percent Effect [2] | Percent Effect [3] | Percent Effect [4] | Percent Effect [5] | Percent Effect [6] | Percent Effect [7] | Percent Effect [8] | Percent Effect [9] | Percent Effect [10]
1 | CCc1nc(C2CCCN2C(=O)c2ccoc2C)no1 (stereo not given) | 2.59% | -2.56% | 10.5% | 0.469% | 5.74% | 2.3% | 17.4% | -0.478% | -18.1% | 0.101%
2 | Cc1cc(NC(=O)N(CC2CCOC2)C2CC2)no1 (stereo not given) | -2.1% | 13.3% | 6.54% | 1.21% | 2.22% | 6.7% | 21.8% | 5.79% | 12.8% | -7.01%
3 | Cc1ccc(F)cc1S(=O)(=O)NCc1cccnc1N(C)C | 2.25% | 20.8% | -2.76% | -0.373% | -5.53% | 14.7% | 26.1% | 7.84% | 21.2% | -8.95%
4 | Cc1ccc(NC(=O)C(C)N2CCCN(c3nccs3)CC2)c(C)c1 (stereo not given) | -1.1% | 15.4% | -3.51% | -1.41% | 4.51% | 14.1% | 8.08% | 2.39% | 6.02% | -0.819%
5 | O=C(CN1CCCS1(=O)=O)NCCOc1ccc2c(c1)CCC2 | -6.62% | 2.56% | 4.23% | 3.66% | 5.74% | -10.2% | 6.45% | 1.44% | 6.02% | -2.78%
6 | O=c1c2ccccc2nc2n1C(CSc1ccc(Cl)cc1Cl)CN2 (stereo not given) | -1.78% | 19.5% | -1.05% | -1.31% | 5.94% | 13.3% | 32.9% | 1.93% | 10% | -2.41%
7 | Cc1cccc(CN2C[C@@H]3COC[C@]3(CNC(=O)N3CCCC3)C2)n1 | -4.34% | -1.3% | 12.9% | -3.02% | -4.86% | 4.68% | 1.04% | 3.68% | 5.13% | 1.29%
8 | Cc1ccc(C(=O)N2CCC3(CC2)CC(N2CCOCC2)C3)cc1 | -2.43% | 9.09% | -5.57% | 1.31% | 0.457% | -3.18% | -1.46% | 3.87% | 2.5% | 0.386%
9 | c1cnnc(N2CCCC2CNCc2ccsc2)c1 (stereo not given) | -2.09% | -5.13% | -6.52% | 10.1% | 4.1% | -8.45% | 15.3% | -0.478% | 6.02% | -2.21%
10 | CCC1CN(C(=O)c2ccccc2N2CCCC2)CCN1C(C)C (stereo not given) | -7.26% | 5.41% | -0.153% | -4.75% | -5.94% | 5.31% | -3.97% | 3.72% | -7.32% | -5.34%
11 | CCOCCN1CCCC(c2cc(C(N)=O)[nH]n2)C1 (stereo not given) | -1.61% | 0% | 5.24% | -4.22% | 3.99% | 8.06% | 13.9% | 3.68% | 7.69% | -5.54%
12 | Cc1nc(CNCC2CN(C)CCO2)cs1 (stereo not given) | -4.87% | 18.2% | 4.98% | 3.73% | -3.89% | 1.05% | -7.33% | 1.96% | 21.2% | -11.4%
13 | CS(=O)(=O)NCC1CCCN(C(=O)COCc2ccccc2)C1 (stereo not given) | -1.97% | 15.4% | -3.29% | 4.41% | 6.56% | 1.96% | 17.6% | 0.478% | 20.5% | -5.38%
14 | Cc1ccc(-c2nc(CN3CCn4c(nnc4C4CC4)C3)co2)cc1 | -5.43% | -5.33% | -0.413% | -1.41% | 0% | 9.92% | -8.93% | 6.84% | 12.8% | -6.77%
15 | CC(C)(C)c1n[nH]c(C2CN(C(=O)c3ccsc3)CCO2)n1 (stereo not given) | -1.88% | 7.69% | 5.72% | 0.657% | 0.82% | 3.33% | -15.3% | 2.39% | 13.2% | 2.07%
16 | CCn1ccnc1CN1CCN(CC(O)c2ccccc2)CC1 (stereo not given) | -1.54% | 2.56% | 2.88% | -4.79% | 4.51% | 6.91% | 10.2% | 1.44% | 6.02% | -0.452%
17 | CNC(=O)[C@@H]1C[C@H]2CN(Cc3nccs3)C[C@H]2N1C | 0.644% | 27.3% | -2.68% | 0.75% | 2.28% | 19.7% | 11.3% | 12.6% | 22.5% | -5.35%
18 | CCS(=O)(=O)N(C)CC(=O)Nc1ccc(Br)cn1 | -6.17% | 26.7% | 0.132% | -0.402% | -0.444% | 18.2% | 13.7% | 1.58% | 12.8% | -8.92%
19 | CN(C)CC(=O)N1C[C@H]2CCC[C@@]2(COc2ccccn2)C1 | -8.78% | 1.3% | 1.97% | -2.82% | -4.86% | 11.9% | 7.53% | -0.526% | 5.13% | -0.114%
20 | COC(=O)c1cccn1C1CCN(CC(=O)NC2CCCCC2)CC1 | -0.883% | 15.6% | 8.78% | -1.31% | 3.07% | 13.5% | 2.4% | 9.8% | 21.2% | -5.06%
21 | CC(=O)NC1CCCN(C(=O)NCc2cccnc2-n2cccn2)C1 (stereo not given) | -4.23% | 10.7% | -0.777% | -6.22% | 6.21% | 11.4% | 14.4% | 5.79% | 7.69% | -8.06%
22 | CC(C)N1CCCC2(CCN(C(=O)CCCn3cncn3)C2)C1=O (stereo not given) | -5.4% | 5.41% | 6.04% | 7.27% | -1.75% | 15.1% | 19.6% | 7.98% | 12.2% | -6.32%
